# Sampled rows, rich in hits. Any-hit rate of the full collection: about 7.6%.
# HCV NS3h FP = blocks HCV NS3 helicase binding to DNA. NS3h Cy5-dT15 DNA binding, fluorescence polarization. inhibition, % at 100 µM. actives 1.6% (n = 16,000). AID 687043;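 active = inhibition above the average over every tested compound plus 3 SD, cut at about 40% in these data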
# Cy5 interf NS3h = counter-screen for HCV NS3 helicase inhibitors: fluorescence interference | Cy5-dT15 DNA with NS3h; actives lie on both sides; signal over control mean, under 1 quenches | AID 720488 | fluorescence interference ratio at 100 µM | actives 6% (n = 16,000);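 active = compound fluorescence over control fluorescence at most 0.8, a quencher, or at least a set upper limit, an enhancer; inactive = ratio between 0.8 and the set upper limit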
# A number is an active result; – = inactive.
SMILES,HCV NS3h FP,Cy5 interf NS3h
COc1ccc(N2C(=O)/C(=C\c3ccccc3C)SC2=S)cc1,–,1.21
O=C1/C(=C\c2ccc(I)cc2)SC(=S)N1c1cccc(Cl)c1,–,–
O=C1c2cc(S(=O)(=O)NCCCO)ccc2-c2ccc(S(=O)(=O)NCCCO)cc21,–,0.63
COc1cc(C2NC(=S)NC(C)=C2C(=O)Nc2ccccc2Cl)cc(OC)c1OC (configuration not stated),–,–
COc1ccc(C(=O)Oc2cccc3c(OC)ccc(C=O)c23)cc1,–,–
COCCNC(=O)c1ccc(CN(c2ccccc2)S(C)(=O)=O)cc1,–,0.72
CCc1ccc(OCC(=O)Nc2ccc(-c3nc4ccccc4s3)c(O)c2)cc1,–,–
COc1cc(/C=C2\SC(=S)NC2=O)cc(Br)c1OC,–,–
CCOc1ccc(C(=O)Nc2ccccc2C(=O)O)cc1,–,–
Cc1ccc(N2C(=O)/C(=C/c3cc(C)n(-c4ccc([N+](=O)[O-])cc4)c3C)C(=O)NC2=S)cc1,–,–
O=S(=O)(Oc1cccc2ccccc12)c1cc(Cl)ccc1Cl,–,–
O=C(Nc1ccc(Cl)cc1)Nc1nnc(Cc2ccc(Cl)cc2)s1,–,–
O=C(COc1ccc(Br)cc1)Nc1ccc(Cl)cn1,–,–
COc1ccccc1/C=C1\SC(=S)N(C(C)C)C1=O,–,–
O=C(/C=C/c1ccc(-c2ccc(Cl)cc2)o1)c1ccc([N+](=O)[O-])cc1,–,–
Cc1c(C(=O)O/N=C(/N)Cc2ccc(Cl)cc2Cl)cccc1[N+](=O)[O-],–,–
CCOC(=O)c1c(-c2ccc(OC)cc2)csc1NC(=O)c1cccc([N+](=O)[O-])c1,–,0.75
COC(=O)c1ccc(-c2ccc(/C=C3/SC(=S)N(c4ccccc4)C3=O)o2)cc1,–,–
Cc1ccc(NC(=O)C(=O)NCCN2CCN(S(C)(=O)=O)CC2)cc1,–,–
CCOC(=O)N1N=C(c2cccc([N+](=O)[O-])c2)CC1(O)C(F)(F)F (configuration not stated),–,–
O=C(Nc1cccc(Cl)c1)Nc1nnc(Cc2ccc(Cl)cc2Cl)s1,–,–
Cc1ccc(N2C(=O)C(Cl)=C(N3CCN(c4ccccc4)CC3)C2=O)c(C)c1,–,–
COc1ccc(C(=O)Nc2ccc(C)c(Cl)c2)cc1OC,–,0.734
CN(C)CCn1c2ccccc2c2nc3ccc([N+](=O)[O-])cc3cc21,–,0.74
COc1ccc(CC(=O)O/N=C(/N)Cc2ccc([N+](=O)[O-])cc2)cc1OC,–,–
SMILES,HCV NS3h FP,Cy5 interf NS3h
Cc1ccc(N(CC(=O)Nc2ccccc2Br)S(=O)(=O)c2ccc(F)cc2)cc1,–,–
COc1ccccc1C(=O)Nc1cc(C)cc(C)c1,–,0.677
Cc1cccc(COc2ccc3c(oc(=O)c4ccccc43)c2C)c1,–,–
COCC(=O)Nc1nc2ccccc2s1,–,0.67
C=CCOc1ccc(/C=C2\SC(=S)N(c3ccc([N+](=O)[O-])cc3)C2=O)cc1OC,–,–
CC1CCN(CCCCOc2c(Cl)cccc2Cl)CC1,–,0.794
O=C(NC(=S)Nc1ccc(NC(=O)c2ccco2)cc1)c1ccco1,–,–
CC1CC(Nc2ccccc2)c2ccccc2N1C(=O)c1ccc(Cl)cc1Cl (configuration not stated),–,0.62
O=C(Nc1ccc(-c2nc3ccccc3o2)c(O)c1)c1ccc(-c2cccc([N+](=O)[O-])c2)o1,–,0.77
Cc1ccc(-c2cc(NC(=O)c3ccc(F)cc3)n[nH]2)cc1,–,–
O=C1/C(=C/c2ccc(-c3ccccc3[N+](=O)[O-])o2)SC(=S)N1Cc1ccccc1,–,–
Cc1cccc(N2C(=O)C(=O)C(=C(O)c3ccccc3)C2c2cccc([N+](=O)[O-])c2)c1 (configuration not stated),–,–
Cc1ccc(C(C)C)c(OCC(=O)N2CCN(c3ccc([N+](=O)[O-])cc3)CC2)c1,–,–
O=c1[nH]c(/C=C\c2ccccc2Cl)c([N+](=O)[O-])c(=O)[nH]1,–,–
CCCCOc1ccc(NC(=O)CSc2nnnn2-c2ccccc2)cc1,–,–
CCc1ccccc1NC(=O)C(CC)c1ccccc1 (configuration not stated),–,–
O=C(NCCN1CCN(Cc2ccccc2)CC1)C(=O)Nc1ccc(Cl)cc1,–,–
Cc1cccc(C2=N/C(=C/c3ccc([N+](=O)[O-])cc3)C(=O)N2c2ccc(O)cc2)c1,–,–
O=C(COc1ccc(Cl)cc1Br)NCc1ccc2c(c1)OCO2,–,–
CC(C)(C)C(=O)Nc1ccc(-c2nc3ccccc3o2)cc1,–,–
COc1ccc(-n2c(C)cc(C)nc2=O)cc1,–,–
CCN1C(=O)/C(=C\c2ccc(-c3ccc([N+](=O)[O-])cc3Cl)o2)SC1=S,–,–
CCOc1cc(/C=C2\SC(=S)N(CC(C)C)C2=O)ccc1O,–,0.78
O=c1cc(-c2ccccc2)nc2cc(-c3cccc(Cl)c3)[nH]n12,–,1.2
Cc1cc(C)c2oc(-c3ccc(NC(=S)NC(=O)c4ccco4)cc3)nc2c1,–,–
SMILES,HCV NS3h FP,Cy5 interf NS3h
Clc1ccccc1-c1nc(-c2cccnc2)no1,–,1.2
COc1ccc(NC(=O)CSc2nc3ccc(N4C(=O)c5ccccc5C4=O)cc3s2)c([N+](=O)[O-])c1,–,0.73
Cc1ccc2oc(-c3ccc(NC(=O)Cc4ccccc4)cc3O)nc2c1,–,–
COc1cc(/C=c2\sc3nc4ccccc4n3c2=O)ccc1OS(=O)(=O)c1ccccc1[N+](=O)[O-],–,1.22
Cc1csc(NC(=O)c2c(O)c3ccccc3[nH]c2=O)n1,–,1.2
Cc1cccc(-c2nc3cc(NC(=O)COc4ccccc4[N+](=O)[O-])ccc3o2)c1,–,0.52
Cc1ccc(NC(=O)CN(c2ccc(Br)cc2)S(C)(=O)=O)cc1,–,–
CCOc1ccc(-c2cc(C)n3nc(C(=O)Nc4ccc(C(C)=O)cc4)cc3n2)cc1,–,0.67
C=CCNC(=O)c1ccc(-c2ccc([N+](=O)[O-])cc2)o1,–,–
O=C1Nc2ccccc2/C1=N/N=C\c1ccccc1[N+](=O)[O-],–,0.59
Cc1cc(C)cc(NC(=O)c2ccc(C)c([N+](=O)[O-])c2)c1,–,–
C=CCOc1ccc(Cl)cc1/C=C1/SC(=S)NC1=O,–,1.24
O=C(NCC1CCCO1)c1cc2n(n1)C(C(F)(F)F)CC(c1cccs1)N2 (configuration not stated),–,–
COc1ccc2c(c1)OCC/C2=N/OC(=O)c1cc(OC)c(OC)c(OC)c1,–,1.2
Cc1ccccc1N1C(=O)/C(=C/c2cc(C)n(-c3cccnc3)c2C)C(=O)NC1=S,–,–
COC(=O)c1ccc(OCC(O)CN(C)C)cc1 (configuration not stated),–,0.763
COc1ccc(Cl)cc1C(=O)N(Cc1ccccc1)C(C)C,–,–
CC(=O)Nc1ccc(Oc2ccc(C(=O)O)c(C(=O)O)c2)cc1,–,–
Cc1ccc(-c2ccc(/C=C3\C(=O)NN(c4ccccc4)C3=O)o2)c([N+](=O)[O-])c1,–,–
CCCC(C)NC(=O)c1ccc([N+](=O)[O-])cc1 (configuration not stated),–,–
Cc1nc2ccc(Br)cc2c2c1CC(C)O2 (configuration not stated),–,–
Cc1c(Cl)cccc1NC(=O)Cn1cnc([N+](=O)[O-])n1,–,–
Cc1ccc(S(=O)(=O)N2CCN(Cc3ccccc3[N+](=O)[O-])CC2)cc1,–,–
CC(=O)c1ccc(NC(=O)c2cc3nc(-c4ccc(Br)cc4)cc(C(F)(F)F)n3n2)cc1,–,0.78
COc1ccc(C(=O)Nc2ccc(C(N)=O)cc2)cc1[N+](=O)[O-],–,0.782
COc1cccc(C2C(C#N)=C(C)NC3=C2C(=O)CC(c2ccccc2)C3)c1OC (configuration not stated),–,–
